# According to PubChem BioAssay:
# Several values for one entry are separate records, joined by “and”; a condition that tells them apart may be missing. Equal values may be shown once. Results filed as inconclusive are left out. Activity calls are given as the source filed them. Unless noted, the limit is not given here; nearly all actives have AC50 up to about 26 µM.
# How the values were obtained:
# [1] = drug combination growth inhibition, ovarian cancer – cell-based, oncology-focused library, rucaparib conditional, profiling panel (AID 1508598;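 active = normalized viability below 100% at a tested concentration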); conditions: patient-derived ovarian cancer cells, CellTiter-Glo viability, 144 h, stronger effect = lower value
# [2] = galactose survival enhancers in mitochondrial complex I cybrids – cell-based, galactose medium, ATP luminescence, primary screen (AID 1645843;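 active = z-score of at least 1.8 in each of two replicates, scored against plate mean and spread of sample wells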;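 also: positive z means more ATP and so rescue of galactose-driven cybrid death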); conditions: complex I mutant cybrid cells, 72 h, stronger effect = higher value
# [3] = test system: Aerobactin synthetase IucA (Klebsiella pneumoniae); experiment: inhibition of K. pneumoniae IucA enzyme – biochemical, Tocris library, absorbance (AID 1345561; call rule not given here;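 also: 100% = enzyme without compound and 0% = no enzyme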); conditions: purified IucA enzyme assay, absorbance (OD) read-out; stronger effect = lower value;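 tested at 8 µM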
# [4] = viability loss in pontine glioma line – cell-based, SU-DIPG-XVII, MIPE5.0, CellTiter-Glo, qHTS, dose response (AID 1347060); conditions: CellTiter-Glo ATP luminescence;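 as to AC50: cells exposed to compound for 48 hours before viability readout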
# [5] = viability loss in pontine glioma line – cell-based, JHH-DIPG-1, MIPE4.0, CellTiter-Glo, qHTS, dose response (AID 1347062; cut-off not given, nearly all actives have AC50 up to about 27 µM;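 as to AC50: cells exposed to compound for two days before readout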); conditions: JHH-DIPG-1 viability, CellTiter-Glo ATP luminescence
# [6] = viability loss in pontine glioma line – cell-based, SU-DIPG-XXV, MIPE5.0, CellTiter-Glo, qHTS, dose response (AID 1347065); conditions: CellTiter-Glo ATP luminescence;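 also: cells exposed to compound for 48 hours before ATP readout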
# [7] = growth inhibition of DIPG cells – cell-based, MIPE4.0 library, CellTiter-Glo luminescence, qHTS (AID 1347066; cut-off not given, nearly all actives have AC50 up to about 30 µM;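 also: cells exposed to compound for 48 hours before readout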); conditions: SU-DIPG-VI viability, CellTiter-Glo ATP luminescence
# [8] = JHH-DIPG-1 glioma cell viability, MIPE5.0 library, CellTiter-Glo luminescence, qHTS (AID 1347067); conditions: JHH-DIPG-1 glioma viability, CellTiter-Glo ATP luminescence;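 also: cells exposed to compound for 48 hours before readout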
# [9] = growth inhibition of DIPG cells – cell-based, MIPE5.0 library, qHTS (AID 1347068; cut-off not given, nearly all actives have IC50 up to about 30 µM;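 as to IC50: cells exposed to compound for 48 hours before viability readout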); conditions: SU-DIPG-XXV viability
# [10] = viability loss with induced miR-34 in A549 – imaging, A549 dox-inducible miR-34, nuclei and caspase counts, primary screen (AID 1347080;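 active = compounds whose cell count with miR-34 switched on is under 0.7 times the count with it off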); conditions: A549 miR-34 inducible, Hoechst nuclei count, 48 h
# [11] = viability loss in pontine glioma line – cell-based, SU-DIPG-XIII, MIPE4.0, CellTiter-Glo, qHTS, dose response (AID 1347061; cut-off not given, nearly all actives have AC50 up to about 37 µM;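 also: cells exposed to compound for 48 hours before readout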); conditions: CellTiter-Glo ATP luminescence
# [12] = viability loss in pontine glioma line – cell-based, SU-DIPG-IV, MIPE4.0, CellTiter-Glo, qHTS, dose response (AID 1347063; cut-off not given, nearly all actives have AC50 up to about 30 µM;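 also: compound exposure lasted 48 hours before the viability readout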); conditions: CellTiter-Glo ATP luminescence
# [13] = viability loss in pontine glioma line – cell-based, SU-DIPG-XIII, MIPE5.0, CellTiter-Glo, qHTS, dose response (AID 1347064; cut-off not given, nearly all actives have AC50 up to about 23 µM;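 as to AC50: cells exposed to compound for 48 hours before the viability read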); conditions: CellTiter-Glo ATP luminescence
# [14] = compounds altering HSF1 focus formation in cells – imaging, Selleck Cancer Library (AID 1347162; in the data active = plate-normalised HSF1 focus index below about 0.46); conditions: human cells, HSF1 nuclear foci imaging, at 10 µM; SSMD: measured here: HSF1 foci SSMD mean; cell count: measured here: cell number; plate-normalised HSF1 focus index: stronger effect = lower value
# [15] = MELAS cybrid and Rieske KO viability enhancers – cell-based, MELAS cybrids, Rieske KO mouse fibroblasts, CellTiter-Glo, primary screen (AID 1508586;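 active = mean z-score across replicates of 1.96 or higher in either the MELAS or the Rieske mutant cell line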;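 also: z relative to plate mean and SD of compound and empty wells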); conditions: low glucose
# [16] = stronger effect = lower value, cell number ratio, induced over uninduced
# [17] = measured here: relative caspase fold change +Dox/-Dox
# [18] = measured here: total cells with miR-34 induction, stronger effect = lower value
# [19] = measured here: total cells without miR-34 induction
# [20] = MELAS cybrid survival, CellTiter-Glo 48 h, stronger effect = higher value
# [21] = Rieske KO mouse fibroblast survival, CellTiter-Glo 72 h
smiles,measurement,setting,value
N#Cc1c(O)c2c(-c3ccc(-c4ccccc4O)cc3)csc2[nH]c1=O,viability,"[1]; at 0.0195 µM, OCI-C5x cells, with rucaparib 10 µM, 100% = cells with rucaparib alone",112% (inactive)
same,viability,"[1]; at 0.0195 µM, OCI-C5x cells, without rucaparib",122% (inactive)
same,viability,"[1]; at 0.0195 µM, OCI-P5x cells, with rucaparib 20 µM, 100% = cells with rucaparib alone",116% (inactive)
same,viability,"[1]; at 0.0195 µM, OCI-P5x cells, without rucaparib",114% (inactive)
same,viability,"[1]; at 0.0781 µM, OCI-C5x cells, with rucaparib 10 µM, 100% = cells with rucaparib alone",113% (inactive)
same,viability,"[1]; at 0.0781 µM, OCI-C5x cells, without rucaparib",127% (inactive)
same,viability,"[1]; at 0.0781 µM, OCI-P5x cells, with rucaparib 20 µM, 100% = cells with rucaparib alone",119% (inactive)
same,viability,"[1]; at 0.0781 µM, OCI-P5x cells, without rucaparib",115% (inactive)
same,viability,"[1]; at 0.313 µM, OCI-C5x cells, with rucaparib 10 µM, 100% = cells with rucaparib alone",115% (inactive)
same,viability,"[1]; at 0.313 µM, OCI-C5x cells, without rucaparib",134% (inactive)
same,viability,"[1]; at 0.313 µM, OCI-P5x cells, with rucaparib 20 µM, 100% = cells with rucaparib alone",117% (inactive)
same,viability,"[1]; at 0.313 µM, OCI-P5x cells, without rucaparib",118% (inactive)
same,viability,"[1]; at 1.25 µM, OCI-C5x cells, with rucaparib 10 µM, 100% = cells with rucaparib alone",112% (inactive)
same,viability,"[1]; at 1.25 µM, OCI-C5x cells, without rucaparib",140% (inactive)
same,viability,"[1]; at 1.25 µM, OCI-P5x cells, with rucaparib 20 µM, 100% = cells with rucaparib alone",107% (inactive)
same,viability,"[1]; at 1.25 µM, OCI-P5x cells, without rucaparib",107% (inactive)
same,viability,"[1]; at 5 µM, OCI-C5x cells, with rucaparib 10 µM, 100% = cells with rucaparib alone",118% (inactive)
same,viability,"[1]; at 5 µM, OCI-C5x cells, without rucaparib",135% (inactive)
same,viability,"[1]; at 5 µM, OCI-P5x cells, with rucaparib 20 µM, 100% = cells with rucaparib alone",92.2% (active)
same,viability,"[1]; at 5 µM, OCI-P5x cells, without rucaparib",90.6% (active)
same,z-score,[2],1.98 (inactive)
Cc1ccc(/C=N/NC(=O)c2ccccc2Oc2ccccc2)o1,remaining activity,[3],79% (inactive)
same,outcome,[4],inactive
same,outcome,[5],inactive
same,outcome,[6],inactive
same,outcome,[7],inactive
same,outcome,[8],inactive
same,outcome,[9],inactive
same,fold change,[10]; [16],0.862 (inactive)
same,fold change,[10]; [17],1.34
same,cell count,[10]; [18],7340
same,cell count,[10]; [19],8520
same,z-score,[2],-0.2 (inactive)
CCN(CC)CCCC(C)Nc1nc(C)cc(Nc2ccc3nc(C)cc(N)c3c2)n1 (centres undefined),remaining activity,[3],104% (inactive)
same,outcome,[4],inactive
same,outcome,[11],inactive
same,outcome,[12],inactive
same,outcome,[13],inactive
same,outcome,[7],inactive
same,outcome,[8],inactive
same,outcome,[9],inactive
same,fold change,[10]; [16],0.97 (inactive) and 0.925 (inactive)
same,fold change,[10]; [17],0.421 and 1.06
same,cell count,[10]; [18],7920 and 8660
same,cell count,[10]; [19],8160 and 9370
same,SSMD,[14],3.48
same,cell count,[14],7010
same,plate-normalised HSF1 focus index,[14],1.21 (inactive)
same,z-score,[15]; [20],-0.488 (inactive)
same,z-score,[15]; [21],-2.27
same,z-score,[2],2.71 (active)
COc1cc(OC)c(NC(=O)Nc2cc(C)on2)cc1Cl,remaining activity,[3],101% (inactive)
same,outcome,[4],inactive
same,outcome,[11],inactive
same,outcome,[5],inactive
same,outcome,[12],inactive
same,outcome,[13],inactive
same,outcome,[6],inactive
same,outcome,[7],inactive
same,outcome,[8],inactive
same,fold change,[10]; [16],0.801 (inactive) and 0.945 (inactive)
same,fold change,[10]; [17],0.762 and 1.52
same,cell count,[10]; [18],8290 and 9250
same,cell count,[10]; [19],10400 and 9800
same,z-score,[15]; [20],-0.366 (inactive)
same,z-score,[15]; [21],1.34
same,z-score,[2],1.75 (inactive)
COc1ccc(CCN(C)CCCOc2ccc(S(=O)(=O)c3c(C(C)C)c4ccccc4n3C)cc2)cc1OC,remaining activity,[3],115% (inactive)
same,AC50,[4],18.6 µM (active)
same,AC50,[13],23.5 µM (active)
same,AC50,[6],9.34 µM (active)
same,outcome,[7],inactive
same,AC50,[8],10.5 µM (active)
same,fold change,[10]; [16],1.02 (inactive)
same,fold change,[10]; [17],0.864
same,cell count,[10]; [18],222
same,cell count,[10]; [19],219
same,SSMD,[14],-4.23
same,cell count,[14],5740
same,plate-normalised HSF1 focus index,[14],0.749 (inactive)
same,z-score,[2],-1.04 (inactive)
Cc1cc(NC(=O)Nc2ccc(N(C)C)cc2)c2cc(F)cc(F)c2n1,remaining activity,[3],98.2% (inactive)
same,outcome,[4],inactive
same,outcome,[11],inactive
same,outcome,[5],inactive
same,outcome,[13],inactive
same,outcome,[7],inactive
same,outcome,[8],inactive
same,outcome,[9],inactive
same,fold change,[10]; [16],0.902 (inactive) and 0.887 (inactive)
same,fold change,[10]; [17],0.91 and 0.717
same,cell count,[10]; [18],6380 and 7970
same,cell count,[10]; [19],7070 and 8990
same,z-score,[15]; [20],1.11 (inactive)
same,z-score,[15]; [21],-0.687
same,z-score,[2],-0.32 (inactive)
COc1ccc([C@@H]2CNC(=O)C2)cc1OC1CCCC1,remaining activity,[3],102% (inactive)
same,outcome,[4],inactive
same,outcome,[5],inactive
same,outcome,[13],inactive
same,outcome,[8],inactive
same,outcome,[9],inactive
same,fold change,[10]; [16],0.954 (inactive)
same,fold change,[10]; [17],0.878
same,cell count,[10]; [18],8940
same,cell count,[10]; [19],9370
same,z-score,[2],-0.11 (inactive)
CCOC(=O)C1=C(N)Oc2ccc(Br)cc2C1C(C#N)C(=O)OCC (centres undefined),remaining activity,[3],92.3% (inactive)
same,AC50,[4],26.3 µM (active)
same,outcome,[11],inactive
same,AC50,[5],23.5 µM (active)
same,AC50,[6],23.5 µM (active)
same,AC50,[7],20.9 µM (active)
same,outcome,[9],inactive
same,fold change,[10]; [16],1.02 (inactive)
same,fold change,[10]; [17],1.4
same,cell count,[10]; [18],6950
same,cell count,[10]; [19],6840
same,z-score,[2],-0.87 (inactive)
CCOc1ccc(Nc2nc(-c3c(C)nc4ccccn34)cs2)cc1,remaining activity,[3],103% (inactive)
same,AC50,[4],0.0661 µM (active)
same,AC50,[5],16.6 µM (active)
same,AC50,[13],0.059 µM (active)
same,AC50,[6],0.0372 µM (active)
same,outcome,[7],inactive
same,AC50,[8],0.0525 µM (active)
same,IC50,[9],0.372 µM (active)
same,fold change,[10]; [16],1.03 (inactive)
same,fold change,[10]; [17],1.27
same,cell count,[10]; [18],2200
same,cell count,[10]; [19],2140
same,SSMD,[14],4.16
same,cell count,[14],6300
same,plate-normalised HSF1 focus index,[14],1.25 (inactive)
same,z-score,[2],-0.68 (inactive)
Fc1ccc(Cl)cc1-c1nc(Nc2ccncc2)c2nccnc2n1,remaining activity,[3],110% (inactive)
same,AC50,[4],23.5 µM (active)
same,outcome,[11],inactive
same,outcome,[5],inactive
same,outcome,[12],inactive
same,outcome,[7],inactive
same,outcome,[9],inactive
same,fold change,[10]; [16],0.904 (inactive)
same,fold change,[10]; [17],1.34
same,cell count,[10]; [18],8670
same,cell count,[10]; [19],9590
same,z-score,[2],1.11 (inactive)
O=c1[nH]nc(Sc2ncc([N+](=O)[O-])s2)n1-c1ccc2c(c1)OCCO2,remaining activity,[3],125% (inactive)
same,AC50,[4],3.72 µM (active)
same,AC50,[11],5.9 µM (active)
same,AC50,[5],5.26 µM (active)
same,AC50,[13],3.72 µM (active)
same,AC50,[6],2.35 µM (active)
same,AC50,[7],2.64 µM (active)
same,AC50,[8],2.95 µM (active)
same,IC50,[9],23.5 µM (active)
same,fold change,[10]; [16],1.25 (inactive)
same,fold change,[10]; [17],0.969
same,cell count,[10]; [18],2070
same,cell count,[10]; [19],1660
same,SSMD,[14],-8.15
same,cell count,[14],5980
same,plate-normalised HSF1 focus index,[14],0.592 (inactive)
same,z-score,[2],-0.705 (inactive)
